{"source": "PubChem BioAssay AID493206", "about": "(National Center for Advancing Translational Sciences (NCATS), 2011)", "note": "“And” between values parts separate entries of the source, which are not always exact repeats. Equal entries are not always repeated. Inconclusive results are not listed. The source made the active and inactive calls. Calls follow the shape of the dose curve; as a rule, active = well fitted inhibition curve with a large enough effect; inconclusive = small, poorly fitted or top-dose-only effect; inactive = flat fitted curve, though single readings scatter.", "data": [{"target": "Dual specificity tyrosine-phosphorylation-regulated kinase 1A (Homo sapiens) (UniProt Q13627)", "assay": "Assay for Inhibitors of Dual-Specificity Tyrosine-(Y)-Phosphorylation Regulated Kinase 1A (Kinase-Glo assay): round 2 SAR", "conditions": "recombinant DYRK1A, Kinase-Glo ATP depletion luminescence; series mostly up to 76.9 µM", "excerpt": "NIH Molecular Libraries Probe Production Centers Network [MLPCN] NIH Chemical Genomics Center [NCGC] MLPCN Grant: 1R03MH084827-01 PI Name: Tom Misteli NCGC Assay Overview: The CMGC group of protein kinases which includes CDK-like kinases (Clk) and Dyks are essential kinases found in all eukaryotes. Clks have been implicated to play a role in the regulation of alternative splicing; while Dyrks, in particular over expression of Dyrk1A, has been linked to diseases as Down syndrome (DS; OMIM 190685) and Alzheimer disease (AD; OMIM 104300). Among the members of the CMGC group, the Clks and the Dyrks are very closely related therefore to determine validity and selectivity of an active compound observed in the CLK4 qHTS screen (AID:1770), a bioluminescent counter-screen against Dyrk1A was developed. In addition, potent and selective compounds against Dyrk1A were identified to further assess the role of this enzyme in DS and AD. Dyrk1A (Invitrogen, cat # PV3785) was assayed using ATP and DYRKtide (AnaSpec, cat# 62698) as substrates. Promega Kinase-Glo (cat# V6712) technology was used to detect the residual ATP following kinetic reaction. The Kinase-Glo Plus contains Ultra-Glo [5] luciferase and D-luciferin which generates a bioluminescence signal from the remaining ATP. No enzyme and harmine (Sigma, cat # 286044-1G), a compound shown to inhibit Dyrks were used as a positive control; while DMSO treatment was used as a negative control.\nNCGC Assay Protocol Summary: Two uL/well of substrate solution (8uM Dyrktide, 2uM ATP, 25mM Tris-HCl pH 7.5, 10mM MgCl2 , 0.5mM EGTA, 5mM cystein, 0.01% Triton X-100 final concentration) was dispensed into 1536-well assay plates (Greiner, solid white, medium-binding plates) with Aurora Discovery BioRAPTR Flying Reagent Dispenser (FRD, Beckton-Dickenson). Compound solution (23 nL) was transferred to the assay plate using Kalypsys pin tool equipped with a 1536-pin tool. One uL/well enzyme solution (5nM Dyrk1A, 25mM Tris-HCl pH7.5, 10mM MgCl2, 0.5mM EGTA, 5mM cystein, 0.01% Triton X-100 final concentration) was then added using FRD yielding a total kinase reaction volume of 3uL/well. After 2 hours of room temperature incubation, 3uL Kinase-Glo detection reagent was added for a final assay volume of 6uL/well. The plates were spun for 30 seconds (1000 rpm) and incubated at ambient temperature for 2 minutes followed by a luminescence read using Perkin Elmer ViewLux plate reader at 3 seconds exposure time and 2x binning.", "values": [{"smiles": "Cc1ccc(CNc2ncnc3ccc(-c4ccc([C@@H](C)O)o4)cc23)o1", "Potency": "26 µM (active) and 16.4 µM (active) and 23.2 µM (active)"}, {"smiles": "Cc1cccc(-c2ccc3ncnc(NCc4cccs4)c3c2)c1", "Potency": "18.4 µM (active)"}, {"smiles": "CC(Nc1ncnc2ccc(-c3ccc4c(c3)OCO4)cc12)c1ccco1", "note": "(centres undefined)", "Potency": "0.582 µM (active)"}, {"smiles": "Cc1csc(CNc2ncnc3ccc(-c4ccoc4)cc23)c1", "Potency": "3.68 µM (active)"}, {"smiles": "C[C@@H](O)c1ccc(-c2ccc3ncnc(NCc4cccs4)c3c2)o1", "Potency": "23.2 µM (active)"}, {"smiles": "Cc1ccsc1CN(C)c1ncnc2ccc(-c3ccc(COC(=O)N(C)C)o3)cc12", "Potency": "9.23 µM (active)"}, {"smiles": "Cc1cccc(CNc2ncnc3ccc(-c4ccc5c(c4)OCCO5)cc23)c1", "Potency": "3.68 µM (active)"}, {"smiles": "CN(Cc1ccco1)c1ncnc2ccc(-c3ccoc3)cc12", "Potency": "0.207 µM (active)"}, {"smiles": "c1nc(N2CCNCC2)c2cc(-c3ccc4c(c3)OCO4)ccc2n1", "Potency": "5.19 µM (active)"}, {"smiles": "COc1cccc(-c2ccc3ncnc(NCc4cccc(C)c4)c3c2)c1", "Potency": "8.23 µM (active)"}, {"smiles": "c1cncc(CNc2ncnc3ccc(-c4ccco4)cc23)c1", "Potency": "26 µM (active)"}, {"smiles": "c1csc(CNc2ncnc3cc(-c4ccc5c(c4)OCO5)ccc23)c1", "Potency": "26 µM (active)"}, {"smiles": "COc1cccc(-c2ccc3ncnc(NCc4cc(C)cs4)c3c2)c1", "Potency": "5.82 µM (active)"}, {"smiles": "CN(CCc1ccco1)c1ncnc2ccc(-c3ccc4c(c3)OCO4)cc12", "Potency": "0.292 µM (active)"}, {"smiles": "COc1cccc(Nc2ncc3nc(-c4cn(C)c5ccccc45)c(=O)n(CCC#N)c3n2)c1", "Potency": "inactive"}, {"smiles": "CC(O)c1ccc(-c2ccc3ncnc(NCCc4cnc[nH]4)c3c2)o1", "note": "(centres undefined)", "Potency": "23.2 µM (active)"}, {"smiles": "Cc1csc(CNc2ncnc3ccc(-c4cccnc4)cc23)c1", "Potency": "23.2 µM (active)"}, {"smiles": "c1coc(CNc2ncnc3ccc(-c4ccc5c(c4)OCO5)cc23)c1", "Potency": "0.207 µM (active)"}, {"smiles": "Clc1ccccc1-c1ccc2ncnc(NCc3cccnc3)c2c1", "Potency": "26 µM (active)"}, {"smiles": "OCc1ccc(-c2ccc3ncnc(N4CCOCC4)c3c2)o1", "Potency": "16.4 µM (active)"}, {"smiles": "Cc1csc(CNc2ncnc3ccc(-c4ccc5c(c4)OCCO5)cc23)c1", "Potency": "1.64 µM (active)"}, {"smiles": "Fc1cccc(CNc2ncnc3ccc(-c4ccccc4Cl)cc23)c1", "Potency": "16.4 µM (active)"}, {"smiles": "Cc1ccc(CN(C)c2ncnc3ccc(-c4ccc(C(=O)O)o4)cc23)o1", "Potency": "16.4 µM (active)"}, {"smiles": "c1cncc(CNc2ncnc3ccc(-c4ccc5c(c4)OCO5)cc23)c1", "Potency": "0.412 µM (active)"}, {"smiles": "Cc1cccc(CNc2ncnc3ccc(-c4ccc5c(c4)OCO5)cc23)c1", "Potency": "1.04 µM (active)"}, {"smiles": "Fc1cccc(CNc2ncnc3ccc(-c4ccoc4)cc23)c1", "Potency": "0.823 µM (active)"}, {"smiles": "Clc1cccc(-c2ccc3ncnc(NCc4cccs4)c3c2)c1", "Potency": "13 µM (active)"}, {"smiles": "CN(CC1CCCCO1)c1ncnc2ccc(-c3ccc4c(c3)OCO4)cc12", "note": "(centres undefined)", "Potency": "0.292 µM (active)"}, {"smiles": "Cc1nc(CCN(C)c2ncnc3ccc(-c4ccc5c(c4)OCO5)cc23)cs1", "Potency": "0.654 µM (active)"}, {"smiles": "CN(C)CCCNc1ncnc2ccc(-c3ccc4c(c3)OCO4)cc12", "Potency": "8.23 µM (active)"}, {"smiles": "c1nc(N2CCOCC2)c2cc(-c3ccc4c(c3)OCO4)ccc2n1", "Potency": "1.46 µM (active)"}, {"smiles": "Cc1nc(C(C)N(C)c2ncnc3ccc(-c4ccc5c(c4)OCO5)cc23)cs1", "note": "(centres undefined)", "Potency": "29.2 µM (active)"}, {"smiles": "Cc1cccc(CNc2ncnc3ccc(-c4ccoc4)cc23)c1", "Potency": "3.68 µM (active)"}, {"smiles": "CC(=O)c1ccc(-c2ccc3ncnc(NCc4ccc(C)o4)c3c2)o1", "Potency": "5.82 µM (active)"}, {"smiles": "c1nc(NCC2CCCCC2)c2cc(-c3ccc4c(c3)OCO4)ccc2n1", "Potency": "0.26 µM (active)"}, {"smiles": "CN(CC1CCCO1)c1ncnc2ccc(-c3ccc4c(c3)OCO4)cc12", "note": "(centres undefined)", "Potency": "0.26 µM (active)"}, {"smiles": "Cc1ccc(CNc2ncnc3cc(-c4ccc5c(c4)OCO5)ccc23)o1", "Potency": "23.2 µM (active)"}, {"smiles": "Cc1csc(CNc2ncnc3ccc(-c4ccc5c(c4)OCO5)cc23)c1", "Potency": "0.463 µM (active)"}, {"smiles": "CS(=O)(=O)CCNCc1ccc(-c2ccc3ncnc(Nc4ccc(OCc5cccc(F)c5)c(Cl)c4)c3c2)o1", "Potency": "inactive"}]}]}
